Screening data deposited in PubChem by Sanford-Burnham Center for Chemical Genomics.
Hits are enriched below; roughly 28% of the tested compounds scored in any of these assays.
CD11b adhes inh: inhibitors of human CD11b/CD18 binding to fibrinogen; 0.54% of 93,000 active; K562 CD11b/CD18 adhesion to fibrinogen, ATPlite luminescence; Mn2+ added to activate the integrin; inhibition, % at 10 µM; P05107+P11215; AID 1497;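 active = primary inhibition of 50% or more at 10 µM, then 40% or more on retest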
Target sequence (P05107 whole entry, looked up, other chains not shown): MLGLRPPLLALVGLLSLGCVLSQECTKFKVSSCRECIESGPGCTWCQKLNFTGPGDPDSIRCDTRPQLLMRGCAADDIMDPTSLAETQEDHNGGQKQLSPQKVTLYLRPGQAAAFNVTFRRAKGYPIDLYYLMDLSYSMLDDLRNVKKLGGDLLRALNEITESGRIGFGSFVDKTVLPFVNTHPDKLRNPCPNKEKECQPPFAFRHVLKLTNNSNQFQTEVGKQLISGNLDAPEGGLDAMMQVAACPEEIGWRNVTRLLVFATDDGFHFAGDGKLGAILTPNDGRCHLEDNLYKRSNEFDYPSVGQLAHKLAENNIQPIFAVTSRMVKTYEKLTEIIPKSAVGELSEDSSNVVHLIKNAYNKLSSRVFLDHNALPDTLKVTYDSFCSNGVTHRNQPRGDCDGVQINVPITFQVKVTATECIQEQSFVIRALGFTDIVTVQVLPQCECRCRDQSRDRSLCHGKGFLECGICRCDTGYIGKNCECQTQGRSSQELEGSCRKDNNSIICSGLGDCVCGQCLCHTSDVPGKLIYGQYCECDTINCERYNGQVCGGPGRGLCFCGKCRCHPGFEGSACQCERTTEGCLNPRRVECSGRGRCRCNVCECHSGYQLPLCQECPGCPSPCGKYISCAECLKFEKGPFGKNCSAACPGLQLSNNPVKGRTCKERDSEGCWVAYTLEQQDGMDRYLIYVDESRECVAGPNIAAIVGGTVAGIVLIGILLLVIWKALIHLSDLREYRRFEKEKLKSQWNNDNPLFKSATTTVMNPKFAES
CYP2C9 act: increases human cytochrome P450 2C9 activity. 1.4% of 96,000 active. recombinant CYP2C9, luciferin-H conversion, luminescence; stronger effect = higher value; factor 1 = untreated enzyme, 0 = blocked. activation factor at 5 µM. AID 1024;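 active = activation factor of 2 or more for CYP2C9 at a 5 µM dose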;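 note: 0 = sulfaphenazole-blocked wells and 1 = vehicle-only wells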
CYP2C19 act: increases human CYP2C19 enzyme activity; 96,000 tested, under 10 active; P33261; recombinant CYP2C19, luciferin-H EGE luminescence; stronger effect = higher value; 0 = fully inhibited enzyme, 1 = untreated enzyme; activation factor at 5 µM;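 active = activation factor of at least 2 at 5 µM in the primary screen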;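 note: 0 = wells with 2.5 mM tranylcypromine and 1 = vehicle-only wells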
CYP2C9 inh: inhibitors of human CYP2C9 | P11712 | CYP2C9 Supersomes, luciferin-H conversion, luminescence | inhibition, % at 5 µM | 20% of 96,000 active | AID 777;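 active = blocking of liver enzyme CYP2C9 beyond about 50% at 5 µM, limit read from the data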
CYP2C19 inhib: blocks human cytochrome P450 2C19 | P33261 | CYP2C19 Supersomes, luciferin-H EGE luminescence, 30 min | inhibition, % at 5 µM | 21% of 96,000 active;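 active = CYP2C19 inhibition above a set limit at 5 µM in the primary screen, cut at about 50% in these data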;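 note: plate controls were negative control wells for no effect and 2.5 mM tranylcypromine positive control for full effect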
Mac1 fbg enh: increases human CD11b/CD18 adhesion to fibrinogen. P05107+P11215. activation, % at 10 µM. K562 CD11b/CD18 adhesion to fibrinogen, ATPlite luminescence. 0.07% of 93,000 active;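 active = 10 µM primary screen giving 50% or more activity, confirmed by 40% or more on retest at that dose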
Starred values were filed as active, the others as inactive; . = not tested or not shown.

SMILES	CD11b adhes inh	CYP2C9 act	CYP2C19 act	CYP2C9 inh	CYP2C19 inhib	Mac1 fbg enh
COc1cc(C(=O)NC(c2ccccc2)c2ccccc2)cc(Cl)c1OC	2.5	.	.	.	.	-3.9
CC(NC(=O)c1ccc(CS(=O)(=O)c2ccc(Cl)cc2)o1)c1ccc2c(c1)OCCO2 (stereo unspecified)	-30.9	0.3	0.5	73.7*	49.6	-0.5
COc1ccc(Cn2nnnc2CN(Cc2cc3cccc(C)c3[nH]c2=O)C2CCCC2)cc1	13.7	0.4	0.5	60.8*	46.9	-3.9
O=C(c1ccncc1)N(Cc1ccco1)Cc1cc2ccccc2[nH]c1=O	-1.7	0.1	0	92.9*	99.4*	0.1
CCSCCOC(=O)C1=C(C)NC2=C(C(=O)CCC2)C1c1coc2ccccc2c1=O (stereo unspecified)	-13.4	0.5	0.8	52.0*	16.6	-2.9
COc1ccc(Br)cc1C(=O)Nc1ccc(N2CCN(S(C)(=O)=O)CC2)cc1	-28.3	2*	0.8	-96.7	15.6	-1.4
Cc1ccccc1-n1ncc2c(SCC(=O)NCc3cccs3)ncnc21	4.9	0.7	0.9	33.5	10.9	-5.9
CCCC1(CCC)NC(=O)N(CC(=O)c2cc(C)n(-c3ccc4c(c3)OCO4)c2C)C1=O	8.9	.	.	.	.	6.9
Cc1cccc(NC(=S)NC(NC(=O)OCc2ccccc2)C(Cl)(Cl)Cl)c1 (stereo unspecified)	0.3	0.2	0.2	75.7*	76.7*	-3.1
COc1nc(-c2ccccc2)ccc1-c1noc(-c2ccccc2F)n1	8.7	0.9	1.1	13.8	-10.2	-1.9
O=C(Nc1cccc(NC(=O)c2nccc3ccccc23)c1)c1ccco1	1.7	2*	0.9	-99.6	6.2	-0.8
CCOc1ccccc1C(=O)N1CCC(n2nnc3cc(C)ccc32)CC1	15.1	0.8	0.8	19.6	21.0	-0.9
CC12CCC(C(=O)Nc3cccc4ccccc34)(C1Br)C2(C)C (stereo unspecified)	.	0.8	0.7	17.5	29.4	.
Cc1cccc(NC(=S)NCc2cccs2)c1C	-14.6	0.9	0.5	11.9	52.3*	9.0
COc1ccc(S(=O)(=O)N2CCSC2c2ccc(OC)c(OC)c2)cc1 (stereo unspecified)	3.6	2*	0.4	-96.5	63.4*	-3.1
Cc1ccc(N2C(=O)CC(Cn3nc(C)cc3C)C2=O)cc1 (stereo unspecified)	-12.4	1	1	1.3	2.0	-1.4
COc1ccc(CSc2nc3ccccc3[nH]2)cc1	17.9	0.4	0.5	63.0*	48.1	-5.6
Cc1cccc(NC(=S)NNC(=O)c2ccco2)c1	2.7	0.9	0.8	9.7	17.6	3.2
CCOc1ccc(OCC)c(NC(=O)C2CCCN(S(=O)(=O)c3c(C)noc3C)C2)c1 (stereo unspecified)	-11.3	0.9	0.9	7.6	5.9	-3.2
Cc1ccc(C)n1-c1ccc(-n2cnnn2)cc1	-17.9	0.8	0.3	19.7	73.6*	34.0
CCOC(=O)CSc1nc2ccccc2n1CC(=O)NC(C)(C)C	9.1	0.8	0.8	20.5	16.1	-3.7
CCOC(=O)c1cc2sccc2n1CC(=O)Nc1ccc(OC)cc1	-2.5	0.9	0.7	12.0	33.9	-2.6
COc1cccc(C(=O)NCC2CCCO2)c1 (stereo unspecified)	2.6	0.9	1	12.7	-1.7	-0.2
O=C(NCC1CCCO1)c1ccccc1-c1nc(-c2ccc(Cl)cc2)no1 (stereo unspecified)	-32.0	0.8	0.9	19.4	9.9	-3.7
O=C(ONC1=NCCCCC1)c1c(F)cccc1F	0.0	1.1	0.1	-8.8	90.9*	-1.9
SMILES	CD11b adhes inh	CYP2C9 act	CYP2C19 act	CYP2C9 inh	CYP2C19 inhib	Mac1 fbg enh
COC(=O)NCc1cccc(CNC(=O)OC)c1	-13.7	1	1	3.0	4.7	-4.6
CCOc1ccc(C(=O)/C=C/c2ccc(SC)cc2)cc1	.	0.7	0.4	28.5	61.7*	.
CCCCn1c(SCc2cc(=O)n3ccsc3n2)nc2cc(C(=O)OC)ccc2c1=O	6.4	0.9	1	12.3	-2.8	-1.5
CC(OC(=O)c1cc(S(=O)(=O)Nc2ccc(F)cc2)ccc1Cl)C(=O)Nc1ccc2c(c1)OCCO2 (stereo unspecified)	-3.3	.	.	.	.	1.6
OCCN(Cc1ccccc1)Cc1ccc(F)c(F)c1	3.4	0.7	0.2	29.6	84.3*	2.6
COc1cc(NC(=O)CSc2ncccc2C(=O)OC(C)C)cc(OC)c1	-0.6	0.5	0.3	50.7*	70.3*	-2.9
COC(=O)c1ccc(CSc2nnc(SCc3ccc(C(=O)OC)o3)s2)o1	7.1	0.4	0.7	58.7*	34.2	1.4
Cc1ccc(-c2nnc(-n3nc(C)cc3C)c3ccccc23)cc1	12.2	.	.	.	.	-1.0
CC(=O)Nc1c(C(=O)N2CCOCC2)cnn1-c1ccc(C)c(C)c1	.	1	0.9	-4.3	9.1	.
Cc1ccc(C(=O)CSc2nnnn2C(C)C)c(C)c1	-9.0	0.7	0.2	34.5	76.7*	4.4
COc1ccc(-c2nc(NC(=O)CSc3nnc(C)s3)ns2)cc1	-5.3	0.9	0.9	9.7	9.9	3.6
CCOc1ncccc1C(=O)OCc1ccc(C#N)cc1	-1.7	.	.	.	.	1.0
CCOC(=O)CN1C(=O)C(C)(C)Oc2ccc(C(=O)Nc3ccccc3)cc21	6.2	0.5	0.9	49.6	7.1	-2.4
c1ccc(-n2c(-c3cccs3)nc3nc4ccccc4nc32)cc1	-10.5	.	.	.	.	31.4
COc1ccc(C)cc1NC(=O)CN1CCN(S(=O)(=O)c2ccc(F)cc2)CC1	.	0.8	0.5	22.7	52.5*	.
N#Cc1c(SCC(N)=O)nc(-c2ccccc2)c2c1CCCC2	-8.7	0.9	1	5.5	-1.7	1.4
CC(C)c1ccc(NC(=O)COC(=O)CCC(=O)c2cccs2)cc1	25.0	.	.	.	.	-0.1
Cc1cc(C(=O)OCC(=O)N2CCN(c3ccccc3)CC2)c2ccccc2n1	2.4	2.8*	0.6	-175.2	39.4	-1.2
N#CCSc1ncnc2c1cnn2CCO	-6.0	1.1	1.1	-9.3	-9.3	-0.1
CCc1ccc(N2CC(C(=O)Nc3cccnc3)CC2=O)cc1 (stereo unspecified)	-31.4	0.3	0.4	74.3*	58.4*	1.2
Cc1ccc(C(=O)OCc2cn3ccccc3n2)cc1	-3.7	0.4	0.2	58.8*	83.0*	2.5
CC(C)(C)c1cc(-c2ccco2)c(C#N)c(SCC#N)n1	.	0.1	0.6	94.6*	40.5	.
O=C(Oc1ccc2c(c1)OCO2)c1ccncc1	-9.7	0.3	0.2	65.1*	81.7*	-1.4
O=C(CN1C(=O)c2cccc3cccc1c23)NCC1CCCO1 (stereo unspecified)	4.7	3.5*	1	-252.8	-0.2	-1.1
